Measured values taken from PubChem BioAssay.
The source made the active and inactive calls. Unless noted, the rule behind the calls is not given here.

Columns and labels:
[1] = inhibition of Brca1/Bard1 split-luciferase complementation, confirmation, counter-screen for Mdm2/MdmX interaction inhibitor project, luminescence, single concentration (AID 504668); details: Brca1/Bard1 bimolecular luciferase complementation counterscreen, at 8 µM, stronger effect = higher value
PEG-3 [2] = molecular target: PEG-3 (UniProt Q6IN02); assay: Peg3 promoter luciferase inhibitors, potency, dose response, cell-based, HeLa, CREF/GAPDH counter-screen panel (AID 624167); details: CREF/GAPDH counter-screens; HeLa PEG-Prom luciferase reporter, overnight, run 1, dose range 1, at 100 µM (top of the series) unless noted
PEG-3 [3] = molecular target: PEG-3 (UniProt Q6IN02); assay: as above; details: CREF/GAPDH counter-screens; HeLa PEG-Prom luciferase reporter, overnight, run 2, dose range 1, at 100 µM (top of the series) unless noted
Rat fibroblasts (CREF) [4] = assay: as above; details: CREF/GAPDH counter-screens; run 1, dose range 1, at 100 µM (top of the series)
Rat fibroblasts (CREF) [5] = assay: as above; details: CREF/GAPDH counter-screens; run 2, dose range 1, at 100 µM (top of the series)
[6] = inhibitors of PAF-induced NFkB signaling in CF airway cells, dose response, cell-based, uHTS hits, panel, cytotoxicity readout (AID 624344); details: CF bronchial epithelial cells, PAF-induced NFkB reporter inhibition, with PAF, run 1; at 79 µM (top of the series) unless noted
[7] = as above; details: CF bronchial epithelial cells, PAF-induced NFkB reporter inhibition, with PAF, run 2; at 79 µM (top of the series) unless noted
[8] = molecular target: Tumor necrosis factor receptor superfamily member 10B (Homo sapiens) (UniProt O14763); assay: caspase-8 TRAIL sensitization, hit retest, confirmation, cell-based, NB7+caspase-8, with/without TRAIL, luminescence panel (AID 651596; in the data active = activity above about 50%); details: NB7 neuroblastoma + caspase-8, TRAIL sensitization, luminescence viability, with TRAIL, mean of runs, at 10 µM, stronger effect = higher value
[9] = as above; details: NB7 neuroblastoma + caspase-8, without TRAIL, luminescence viability, without TRAIL, mean of runs, at 10 µM

Sequence of Tumor necrosis factor receptor superfamily member 10B (Homo sapiens) (O14763 whole entry, looked up): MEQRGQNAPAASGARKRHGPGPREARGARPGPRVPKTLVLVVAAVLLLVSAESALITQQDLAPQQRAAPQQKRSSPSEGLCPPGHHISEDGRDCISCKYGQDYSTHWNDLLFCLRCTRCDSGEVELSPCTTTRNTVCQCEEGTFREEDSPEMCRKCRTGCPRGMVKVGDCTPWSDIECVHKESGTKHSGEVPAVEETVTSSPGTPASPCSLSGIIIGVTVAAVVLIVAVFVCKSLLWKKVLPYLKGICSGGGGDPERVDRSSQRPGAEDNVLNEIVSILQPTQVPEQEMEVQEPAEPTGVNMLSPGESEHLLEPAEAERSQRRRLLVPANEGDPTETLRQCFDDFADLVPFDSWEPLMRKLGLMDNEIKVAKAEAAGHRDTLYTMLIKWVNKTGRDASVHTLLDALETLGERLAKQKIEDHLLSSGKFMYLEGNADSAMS
Sequence of PEG-3 (Q6IN02 whole entry, looked up): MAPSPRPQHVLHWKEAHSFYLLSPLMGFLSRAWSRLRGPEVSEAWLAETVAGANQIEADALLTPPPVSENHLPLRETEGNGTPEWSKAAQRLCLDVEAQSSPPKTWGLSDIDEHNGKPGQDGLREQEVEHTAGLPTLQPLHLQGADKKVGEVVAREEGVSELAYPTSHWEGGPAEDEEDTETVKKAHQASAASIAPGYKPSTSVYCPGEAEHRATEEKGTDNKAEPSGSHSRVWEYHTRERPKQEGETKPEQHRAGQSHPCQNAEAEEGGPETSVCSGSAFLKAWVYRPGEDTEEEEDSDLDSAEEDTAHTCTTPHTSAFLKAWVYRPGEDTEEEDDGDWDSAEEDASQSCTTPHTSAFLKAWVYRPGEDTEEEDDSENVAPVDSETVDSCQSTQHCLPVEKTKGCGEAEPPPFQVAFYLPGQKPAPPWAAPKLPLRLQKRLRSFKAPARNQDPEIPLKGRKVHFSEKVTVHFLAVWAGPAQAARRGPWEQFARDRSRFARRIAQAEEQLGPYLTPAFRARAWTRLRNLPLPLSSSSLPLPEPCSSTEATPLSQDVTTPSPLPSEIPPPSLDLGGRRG

SMILES: O=C(N/N=C\c1c(O)ccc2ccccc12)c1cncc(Br)c1
- inhibition [1]: 26.8% (active)
- inhibition (PEG-3 [2]): 82.3%
- inhibition (PEG-3 [3]): 79.4%
- inhibition (Rat fibroblasts (CREF) [4]): 78.3%
- inhibition (Rat fibroblasts (CREF) [5]): 79.5%

SMILES: COc1ccccc1C(=O)Nc1nc2ccccc2s1
- inhibition [1]: 31.7% (active)
- inhibition (PEG-3 [2]): 101%
- inhibition (PEG-3 [3]): 98%
- inhibition (Rat fibroblasts (CREF) [4]): 100%
- inhibition (Rat fibroblasts (CREF) [5]): 99.5%

SMILES: CC(C)CN=C(NS(=O)(=O)c1ccccc1)C(Cl)(Cl)Cl
- inhibition [1]: 35.9% (active)
- inhibition [6]: 102%
- inhibition [7]: 112%

SMILES: O=C(Nc1ccc(N2CCOCC2)cc1)c1cnsn1
- inhibition [1]: 32.1% (active)
- inhibition (PEG-3 [2]): 96.4%
- inhibition (PEG-3 [3]): 98.9%
- inhibition (Rat fibroblasts (CREF) [4]): 97.9%
- inhibition (Rat fibroblasts (CREF) [5]): 60.2%
- activity [8]: 78.7%
- activity [9]: 75.9%

SMILES: CN(C)CCCN(C(=O)c1ccc(C(=O)c2ccccc2)cc1)c1nc2cc3c(cc2s1)OCO3
- inhibition [1]: 31.7% (active)
- inhibition (PEG-3 [2]): 99.4%
- inhibition (PEG-3 [3]): 102%
- activity [8]: 46.7%
- activity [9]: 54.3%

SMILES: CC(C)(C)c1ccc(C(=O)O/N=C(\N)c2ccccn2)cc1
- inhibition [1]: 28% (active)
- inhibition (PEG-3 [2]): 102%
- inhibition (PEG-3 [3]): 99%
- inhibition (Rat fibroblasts (CREF) [4]): 101%
- inhibition (Rat fibroblasts (CREF) [5]): 99.9%
- activity [8]: 99.8%
- activity [9]: 99.8%

SMILES: Cc1cnc(NC(=O)c2ccc3c(c2)OCCO3)s1
- inhibition [1]: 28.6% (active)
- inhibition (PEG-3 [2]): 98.1%
- inhibition (PEG-3 [3]): 97%
- inhibition (Rat fibroblasts (CREF) [4]): 100%
- inhibition (Rat fibroblasts (CREF) [5]): 99.6%
- activity [8]: 98.2%
- activity [9]: 98.5%

SMILES: O=c1c2ccccc2sc2ccc(C#CC3(O)CCCCC3)cc12
- inhibition [1]: 25.4% (active)
- inhibition (PEG-3 [2]): 99.4%
- inhibition (PEG-3 [3]): 98%
- inhibition (Rat fibroblasts (CREF) [4]): 100%
- inhibition (Rat fibroblasts (CREF) [5]): 100%
- activity [8]: 97.6%
- activity [9]: 97.2%

SMILES: COc1ccc(-c2nsc3c(N4CCCCC4C)ncnc23)cc1 (stereo unspecified)
- inhibition [1]: 24.8% (active)
- inhibition (PEG-3 [2]): 89.7%
- inhibition (PEG-3 [3]): 93.5%
- activity [8]: 86.8%
- activity [9]: 87.7%

SMILES: Cc1[nH]nc2nc(SCC(=O)NCCC3=CCCCC3)n(-c3ccc(Br)cc3)c(=N)c12
- inhibition [1]: 31.1% (active)
- inhibition [6]: 100%
- inhibition [7]: 111%
- activity [8]: 58.5%
- activity [9]: 88.4%

SMILES: COc1ccc(-c2cn[nH]c2-c2ccc(OC)cc2O)cc1
- inhibition [1]: 32.5% (active)
- inhibition [6]: 103%
- inhibition [7]: 112%

SMILES: CCCN(CCC)c1ncnc2nc[nH]c12
- inhibition [1]: 34.6% (active)
- inhibition [6]: 109%
- inhibition [7]: 108%

SMILES: Cn1c(=O)c2c(nc(Oc3ccc4ccccc4c3)n2C)n(C)c1=O
- inhibition [1]: 33.6% (active)
- inhibition [6]: 93.3%
- inhibition [7]: 81.7%

SMILES: CCOC(=O)Nc1ccc2c(c1)N(C(=O)CCN(CC)CC)c1ccccc1S2=O (stereo unspecified)
- inhibition [1]: 29.9% (active)
- inhibition [6]: 102%
- inhibition [7]: 107%

SMILES: CCOc1cc(Br)c(Br)c(C=Nc2ccc(NC(C)=O)cc2)c1O
- inhibition [1]: 33.1% (active)
- inhibition [6]: 105%
- inhibition [7]: 115%

SMILES: Cc1ccc2nc(C(F)(F)F)c(C#N)c(N)c2c1
- inhibition [1]: 25.7% (active)
- inhibition [6]: 114%
- inhibition [7]: 106%

SMILES: COc1ccc(-c2cc(=O)oc3c(C)c(OC(=O)c4cccs4)ccc23)cc1
- inhibition [1]: 32.9% (active)
- inhibition [6]: 66.8%
- inhibition [7]: 93%

SMILES: Cc1nc2sc(C(N)=O)c(N)c2c(C)c1CC(=O)c1ccccc1
- inhibition [1]: 31.4% (active)
- inhibition [6]: 101%
- inhibition [7]: 80.3%

SMILES: CCOc1ccc(-n2c(C)c(C(C)=O)c3cc(O)ccc32)cc1
- inhibition [1]: 31.2% (active)
- inhibition [6]: 90%
- inhibition [7]: 88.2%

SMILES: FC(F)(F)c1nnc2c(Sc3ccc(Cl)cc3)nc3ccccc3n12
- inhibition [1]: 31.6% (active)
- inhibition [6]: 98%
- inhibition [7]: 109%

SMILES: Cc1c(C=O)c(C=O)c(C)n1Cc1ccccc1
- inhibition [1]: 30.8% (active)
- inhibition [6]: 118%
- inhibition [7]: 103%

SMILES: COc1ccc2[nH]c3c(c2c1)CC(C)NC3=O (stereo unspecified)
- inhibition [1]: 33.6% (active)
- inhibition [6]: 103%
- inhibition [7]: 112%

SMILES: COc1ccc(-c2csc3ncnc(NCCO)c23)cc1
- inhibition [1]: 26.2% (active)
- inhibition [6]: 104%
- inhibition [7]: 113%

SMILES: O=C(Nc1cccc2[nH]ncc12)c1ccc(F)cc1
- inhibition [1]: 25% (active)
- inhibition [6]: 102%
- inhibition [7]: 95.5%

SMILES: COc1ccc2cc(C(N)=O)c(=Nc3ccc(C)cc3)oc2c1
- inhibition [1]: 35.2% (active)
- inhibition [6]: 87.6%
- inhibition [7]: 75.7%

SMILES: Cc1cccc(Nc2ncnc3ccc(Br)cc23)c1
- inhibition [1]: 25.6% (active)
- inhibition [6]: 103%
- inhibition [7]: 110%

SMILES: CC(C)Nc1ncnc2ccc(Br)cc12
- inhibition [1]: 24.8% (active)
- inhibition [6]: 118%
- inhibition [7]: 104%

SMILES: CCc1c(C)nc2ccc(Br)cc2c1SCCC#N
- inhibition [1]: 23.1% (active)
- inhibition [6]: 105%
- inhibition [7]: 113%

SMILES: COc1cc2cncc(Cc3ccc(Cl)cc3)c2cc1OC
- inhibition [1]: 26.2% (active)
- inhibition [6]: 104%
- inhibition [7]: 109%

SMILES: Cc1cccc(CNc2ncnc3ccc(-c4ccoc4)cc23)c1
- inhibition [1]: 23.8% (active)
- inhibition [6]: 114%
- inhibition [7]: 106%

SMILES: Cn1nnnc1Sc1ncnc2scc(-c3ccc[nH]3)c12
- inhibition [1]: 29.2% (active)
- inhibition [6]: 66.8%
- inhibition [7]: 61.6%

SMILES: O=[N+]([O-])c1ccc2ncnc(N3CCN(Cc4ccc5c(c4)OCO5)CC3)c2c1
- inhibition [1]: 24.3% (active)
- inhibition [6]: 112%
- inhibition [7]: 91.3%

SMILES: OCCCNc1ncnc2scc(-c3ccc(Cl)cc3)c12
- inhibition [1]: 33.2% (active)
- inhibition [6]: 115%
- inhibition [7]: 103%

SMILES: CC(C)c1nc(NCCO)c(C#N)c2c1CCCC2
- inhibition [1]: 35% (active)
- inhibition [6]: 112%
- inhibition [7]: 103%

SMILES: Nc1ncnc(NCc2ccc(F)cc2)c1[N+](=O)[O-]
- inhibition [1]: 27% (active)
- inhibition [6]: 99%
- inhibition [7]: 98.9%

SMILES: Clc1cccc(Nc2ncnc3ccc(Br)cc23)c1
- inhibition [1]: 35.6% (active)
- inhibition [6]: 109%
- inhibition [7]: 104%

SMILES: Cc1cc(N2CCOCC2)c2c(N)c(Br)cc(C)c2n1
- inhibition [1]: 35.4% (active)
- inhibition [6]: 118%
- inhibition [7]: 97.8%

SMILES: C=C(C)COc1ccc(-c2[nH]ncc2-c2ccc(OC)cc2)c(O)c1
- inhibition [1]: 28.9% (active)
- inhibition [6]: 114%
- inhibition [7]: 105%

SMILES: Clc1cncc(Cl)c1N/N=C/c1ccncc1
- inhibition [1]: 27.6% (active)
- inhibition [6]: 105%
- inhibition [7]: 118%

SMILES: COc1cccc(NC(=O)Nc2nnc(CC(=O)NCc3ccccc3)s2)c1
- inhibition [1]: 35.1% (active)
- inhibition [6]: 79.8%
- inhibition [7]: 83.7%
